Data reported in PubChem BioAssay AID1159580 (chemical genetic matrix, 2015).
Screen size: about 5,500 compounds; about 2,000 (36%) were called active. Not shown: some 18% with an inconclusive outcome. No stated cut-off is given here; in the data, active means normalized growth mostly below about 0.91 (no sharp cut-off); inconclusive means no clear call, values can overlap the other calls; inactive means mostly above about 0.92. The list shows a part of the results.

Experiment: chemical genetic growth profiling, strain panel (AID 1159580);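 further: tested at 20 µM; growth read once vehicle control cultures reached saturation at 30 °C; 1 = growth at the plate median or of vehicle wells; lower values mean less growth of the strain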
Details: growth OD
[1] = S. cerevisiae deletion strains, locus YDL101C, strain DUN1, hits give low values
[2] = S. cerevisiae deletion strains, locus YHR030C, strain SLT2, hits give low values
[3] = S. cerevisiae deletion strains, locus YJL095W, strain BCK1, hits give low values
[4] = S. cerevisiae deletion strains, locus YOR061W, strain CKA2, hits give low values

Measured: normalized growth

NCCC(O)C(=O)NC1CC(N)C(OC2OC(CN)C(O)C(O)C2N)C(OC2OC(CO)C(O)C2O)C1O (configuration not stated)
inactive: S. cerevisiae deletion strains, locus YAL013W, strain DEP1, hits give low values 1.04 | S. cerevisiae deletion strains, locus YBR021W, strain FUR4, hits give low values 0.976 | S. cerevisiae deletion strains, locus YBR229C, strain ROT2, hits give low values 1 | S. cerevisiae deletion strains, locus YCL029C, strain bik1, hits give low values 0.994 | S. cerevisiae deletion strains, locus YDL035C, strain GPR1, hits give low values 0.993 | S. cerevisiae deletion strains, locus YDL074C, strain BRE1, hits give low values 1.03 | [1] 1 | S. cerevisiae deletion strains, locus YDL134C, strain PPH21, hits give low values 0.999 | S. cerevisiae deletion strains, locus YDL185W, strain tfp1, hits give low values 0.979 | S. cerevisiae deletion strains, locus YDL192W, strain arf1, hits give low values 1 | S. cerevisiae deletion strains, locus YDR101C, strain arx1, hits give low values 1 | S. cerevisiae deletion strains, locus YDR150W, strain NUM1, hits give low values 0.999 | S. cerevisiae deletion strains, locus YDR162C, strain NBP2, hits give low values 1.01 | S. cerevisiae deletion strains, locus YDR318W, strain mcm21, hits give low values 0.992 | S. cerevisiae deletion strains, locus YDR388W, hits give low values 0.998 | S. cerevisiae deletion strains, locus YDR502C, strain sam2, hits give low values 1 | S. cerevisiae deletion strains, locus YEL061C, strain CIN8, hits give low values 1 | S. cerevisiae deletion strains, locus YER110C, hits give low values 0.988 | S. cerevisiae deletion strains, locus YER155C, strain BEM2, hits give low values 0.993 | S. cerevisiae deletion strains, locus YER167W, strain BCK2, hits give low values 0.978 | S. cerevisiae deletion strains, locus YGL078C, strain dbp3, hits give low values 0.999 | S. cerevisiae deletion strains, locus YGL086W, strain mad1, hits give low values 0.989 | S. cerevisiae deletion strains, locus YGL248W, strain PDE1, hits give low values 0.994 | S. cerevisiae deletion strains, locus YGR078C, strain PAC10, hits give low values 1.01 | S. cerevisiae deletion strains, locus YGR135W, strain pre9, hits give low values 1.02 | S. cerevisiae deletion strains, locus YGR229C, strain SMI1, hits give low values 1.02 | S. cerevisiae deletion strains, locus YGR252W, strain gcn5, hits give low values 0.994 | [2] 0.983 | S. cerevisiae deletion strains, locus YHR079C, strain IRE1 (second series), hits give low values 0.99 | S. cerevisiae deletion strains, locus YHR094C, strain hxt1, hits give low values 0.989 | S. cerevisiae deletion strains, locus YHR129C, strain ARP1, hits give low values 0.992 | S. cerevisiae deletion strains, locus YHR200W, strain rpn10, hits give low values 0.994 | S. cerevisiae deletion strains, locus YIL066C, strain RNR3, hits give low values 0.999 | S. cerevisiae deletion strains, locus YIL073C, strain SPO22, hits give low values 0.9 | S. cerevisiae deletion strains, locus YIL125W, strain kgd1, hits give low values 0.995 | S. cerevisiae deletion strains, locus YIR030C, strain dcg1, hits give low values 0.993 | [3] 1.06 | S. cerevisiae deletion strains, locus YJL134W, strain LCB3, hits give low values 0.989 | S. cerevisiae deletion strains, locus YJL168C, strain set2, hits give low values 0.991 | S. cerevisiae deletion strains, locus YJL187C, strain SWE1 (second series), hits give low values 0.994 | S. cerevisiae deletion strains, locus YJR043C, strain POL32, hits give low values 1.04 | S. cerevisiae deletion strains, locus YJR075W, strain HOC1, hits give low values 1.02 | S. cerevisiae deletion strains, locus YKL009W, strain mrt4, hits give low values 0.978 | S. cerevisiae deletion strains, locus YKL068W, hits give low values 0.987 | S. cerevisiae deletion strains, locus YKL085W, strain MDH1 (second series), hits give low values 0.972 | S. cerevisiae deletion strains, locus YKL085W, strain MDH1, hits give low values 0.972 | S. cerevisiae deletion strains, locus YKL190W, strain CNB1, hits give low values 0.99 | S. cerevisiae deletion strains, locus YKR001C, strain vps1, hits give low values 1 | S. cerevisiae deletion strains, locus YLR039C, strain RIC1, hits give low values 1.02 | S. cerevisiae deletion strains, locus YLR058C, strain SHM2, hits give low values 0.986 | S. cerevisiae deletion strains, locus YLR102C, strain apc9, hits give low values 0.989 | S. cerevisiae deletion strains, locus YLR262C, strain YPT6, hits give low values 0.985 | S. cerevisiae deletion strains, locus YLR268W, strain sec22, hits give low values 1.02 | S. cerevisiae deletion strains, locus YLR330W, strain CHS5, hits give low values 0.981 | S. cerevisiae deletion strains, locus YLR342W, strain FKS1 (second series), hits give low values 0.968 | S. cerevisiae deletion strains, locus YLR371W, strain rom2, hits give low values 0.978 | S. cerevisiae deletion strains, locus YLR418C, strain cdc73, hits give low values 1.02 | S. cerevisiae deletion strains, locus YML016C, strain PPZ1, hits give low values 0.991 | S. cerevisiae deletion strains, locus YML032C, strain rad52, hits give low values 0.998 | S. cerevisiae deletion strains, locus YML124C, strain tub3, hits give low values 1 | S. cerevisiae deletion strains, locus YMR078C, strain ctf18, hits give low values 0.997 | S. cerevisiae deletion strains, locus YMR223W, strain ubp8, hits give low values 0.995 | S. cerevisiae deletion strains, locus YMR263W, strain SAP30, hits give low values 1.01 | S. cerevisiae deletion strains, locus YMR307W, strain GAS1, hits give low values 0.99 | S. cerevisiae deletion strains, locus YNL067W, strain RPL9B, hits give low values 1.03 | S. cerevisiae deletion strains, locus YNL128W, strain TEP1, hits give low values 1.02 | S. cerevisiae deletion strains, locus YNL153C, strain GIM3, hits give low values 1.01 | S. cerevisiae deletion strains, locus YNL233W, strain BNI4, hits give low values 1 | S. cerevisiae deletion strains, locus YNL250W, strain rad50, hits give low values 0.991 | S. cerevisiae deletion strains, locus YNL271C, strain bni1, hits give low values 0.983 | S. cerevisiae deletion strains, locus YNL298W, strain CLA4, hits give low values 1.01 | S. cerevisiae deletion strains, locus YNL307C, strain MCK1, hits give low values 0.997 | S. cerevisiae deletion strains, locus YNL322C, strain KRE1, hits give low values 0.997 | S. cerevisiae deletion strains, locus YNR052C, strain pop2, hits give low values 0.994 | S. cerevisiae deletion strains, locus YOL006C, strain TOP1, hits give low values 1.05 | S. cerevisiae deletion strains, locus YOL012C, strain htz1 0.88 | S. cerevisiae deletion strains, locus YOL147C, strain pex11, hits give low values 0.994 | [4] 0.999 | S. cerevisiae deletion strains, locus YOR069W, strain VPS5, hits give low values 1.01 | S. cerevisiae deletion strains, locus YOR136W, strain idh2, hits give low values 0.993 | S. cerevisiae deletion strains, locus YOR144C, strain elg1, hits give low values 0.995 | S. cerevisiae deletion strains, locus YOR184W, strain ser1, hits give low values 0.982 | S. cerevisiae deletion strains, locus YOR316C, strain cot1, hits give low values 0.987 | S. cerevisiae deletion strains, locus YPL055C, strain LGE1, hits give low values 1.04 | S. cerevisiae deletion strains, locus YPL241C, strain CIN2, hits give low values 1.01 | S. cerevisiae deletion strains, locus YPR119W, strain clb2, hits give low values 0.993 | S. cerevisiae deletion strains, locus YPR141C, strain kar3, hits give low values 0.992 | S. cerevisiae deletion strains, locus YPR163C, strain tif3, hits give low values 1 | S. cerevisiae deletion strains, locus YPR167C, strain met16, hits give low values 0.994 | S. cerevisiae deletion strains, strain wtn01, hits give low values 0.993 | S. cerevisiae strains, strain wild type, hits give low values 0.992

CCCN(CCC)C(=S)NC(=O)c1cccc([N+](=O)[O-])c1
inactive: S. cerevisiae deletion strains, locus YAR019C, strain CDC15, hits give low values 0.973 | S. cerevisiae deletion strains, locus YBL105C, strain PKC1, hits give low values 0.956 | S. cerevisiae deletion strains, locus YBR135W, strain CKS1, hits give low values 0.977 | S. cerevisiae deletion strains, locus YBR136W, strain MEC1, hits give low values 0.966 | S. cerevisiae deletion strains, locus YBR160W, strain CDC28, hits give low values 0.965 | S. cerevisiae deletion strains, locus YDL017W, strain CDC7, hits give low values 0.969 | S. cerevisiae deletion strains, locus YDL028C, strain MPS1, hits give low values 0.976 | [1] 0.968 | S. cerevisiae deletion strains, locus YDL108W, strain KIN28, hits give low values 0.965 | S. cerevisiae deletion strains, locus YDL132W, strain cdc53, hits give low values 0.973 | S. cerevisiae deletion strains, locus YDL214C, strain PRR2, hits give low values 0.967 | S. cerevisiae deletion strains, locus YDR052C, strain DBF4, hits give low values 0.978 | S. cerevisiae deletion strains, locus YDR054C, strain cdc34, hits give low values 0.96 | S. cerevisiae deletion strains, locus YDR226W, strain ADK1, hits give low values 0.968 | S. cerevisiae deletion strains, locus YDR477W, strain SNF1, hits give low values 0.958 | S. cerevisiae deletion strains, locus YER123W, strain YCK3, hits give low values 0.907 | S. cerevisiae deletion strains, locus YER133W, strain GLC7, hits give low values 0.965 | S. cerevisiae deletion strains, locus YFL009W, strain cdc4, hits give low values 0.961 | S. cerevisiae deletion strains, locus YFL029C, strain CAK1, hits give low values 0.962 | S. cerevisiae deletion strains, locus YFR003C, strain YPI1, hits give low values 0.977 | S. cerevisiae deletion strains, locus YFR019W, strain FAB1, hits give low values 0.958 | S. cerevisiae deletion strains, locus YFR028C, strain CDC14, hits give low values 0.963 | S. cerevisiae deletion strains, locus YGR040W, strain KSS1, hits give low values 0.924 | S. cerevisiae deletion strains, locus YGR052W, strain FMP48, hits give low values 1.02 | S. cerevisiae deletion strains, locus YGR092W, strain DBF2, hits give low values 0.915 | [2] 0.94 | S. cerevisiae deletion strains, locus YHR079C, strain IRE1, hits give low values 0.978 | S. cerevisiae deletion strains, locus YHR082C, strain KSP1, hits give low values 1.02 | S. cerevisiae deletion strains, locus YHR205W, strain SCH9, hits give low values 0.976 | S. cerevisiae deletion strains, locus YIL147C, strain SLN1, hits give low values 0.97 | [3] 0.982 | S. cerevisiae deletion strains, locus YJL128C, strain PBS2, hits give low values 0.952 | S. cerevisiae deletion strains, locus YJL157C, strain FAR1, hits give low values 0.928 | S. cerevisiae deletion strains, locus YJR016C, strain ILV3, hits give low values 0.968 | S. cerevisiae deletion strains, locus YJR066W, strain TOR1 (second series), hits give low values 0.898 | S. cerevisiae deletion strains, locus YJR066W, strain TOR1, hits give low values 0.992 | S. cerevisiae deletion strains, locus YKL048C, strain ELM1, hits give low values 0.954 | S. cerevisiae deletion strains, locus YKL067W, strain YNK1, hits give low values 0.96 | S. cerevisiae deletion strains, locus YKL101W, strain HSL1, hits give low values 0.958 | S. cerevisiae deletion strains, locus YKL193C, strain SDS22, hits give low values 0.968 | S. cerevisiae deletion strains, locus YKL203C, strain TOR2, hits give low values 0.995 | S. cerevisiae deletion strains, locus YLR113W, strain HOG1, hits give low values 0.932 | S. cerevisiae deletion strains, locus YLR133W, strain CKI1, hits give low values 0.946 | S. cerevisiae deletion strains, locus YLR403W, strain SFP1, hits give low values 0.907 | S. cerevisiae deletion strains, locus YML070W, strain DAK1, hits give low values 0.942 | S. cerevisiae deletion strains, locus YMR001C, strain CDC5, hits give low values 0.973 | S. cerevisiae deletion strains, locus YMR205C, strain PFK2 (second series), hits give low values 0.956 | S. cerevisiae deletion strains, locus YMR277W, strain FCP1, hits give low values 0.973 | S. cerevisiae deletion strains, locus YNL006W, strain LST8, hits give low values 0.977 | S. cerevisiae deletion strains, locus YNL020C, strain ARK1, hits give low values 0.946 | S. cerevisiae deletion strains, locus YNL161W, strain CBK1, hits give low values 0.959 | S. cerevisiae deletion strains, locus YNL183C, strain NPR1, hits give low values 0.977 | S. cerevisiae deletion strains, locus YNL207W, strain RIO2, hits give low values 0.971 | S. cerevisiae deletion strains, locus YNL222W, strain SSU72, hits give low values 0.965 | S. cerevisiae deletion strains, locus YNL307C, strain MCK1 (second series), hits give low values 0.94 | S. cerevisiae deletion strains, locus YOL078W, strain AVO1, hits give low values 0.965 | S. cerevisiae deletion strains, locus YOL136C, strain PFK27, hits give low values 0.929 | [4] 0.943 | S. cerevisiae deletion strains, locus YOR119C, strain RIO1, hits give low values 0.996 | S. cerevisiae deletion strains, locus YOR231W, strain MKK1, hits give low values 0.939 | S. cerevisiae deletion strains, locus YOR329C, strain SCD5, hits give low values 0.963 | S. cerevisiae deletion strains, locus YPL031C, strain PHO85, hits give low values 0.955 | S. cerevisiae deletion strains, locus YPL153C, strain RAD53, hits give low values 0.925 | S. cerevisiae deletion strains, locus YPL204W, strain HRR25, hits give low values 0.915 | S. cerevisiae deletion strains, locus YPL209C, strain IPL1, hits give low values 0.961 | S. cerevisiae deletion strains, locus YPL256C, strain CLN2, hits give low values 0.941 | S. cerevisiae deletion strains, locus YPR025C, strain CCL1, hits give low values 0.973 | S. cerevisiae deletion strains, locus YPR106W, strain ISR1, hits give low values 0.961 | S. cerevisiae deletion strains, locus YPR111W, strain DBF20, hits give low values 0.964 | S. cerevisiae deletion strains, strain NNK1, hits give low values 0.974 | S. cerevisiae deletion strains, strain TSCII, hits give low values 0.962
